# Laboratory results from the supplement of paper PMC8728848.
# This is one part of a sample in which the strongest signals are shown more often than they occur.
# Assays:
# Test in all cases: glycan array binding signal (z-score within array); higher = stronger binding
# Details in all cases: glycan notation: IUPAC condensed, linker removed
# [1] = molecular target: Fuc(a1-2)Gal(b1-4)Glc
# Procedure, shortened: (§1)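 The binding signal is a Z-score computed within each array. Data were drawn from 3228 arrays in the Consortium for Functional Glycomics database, restricted to those with a known protein sequence. Scores were averaged over arrays of the same protein sequence at different concentrations or buffers, and over linkers, and negative values can be taken as non-binding.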
# [2] = molecular target: Fuc(a1-2)Gal(b1-4)GlcNAc
# Procedure, shortened: as §1
# [3] = molecular target: Fuc(a1-2)Gal(b1-4)GlcNAc(b1-3)GalNAc
# Procedure, shortened: as §1
# [4] = molecular target: Fuc(a1-2)Gal(b1-4)GlcNAc(b1-3)[Fuc(a1-3)[Gal(b1-4)]GlcNAc(b1-6)]Gal(b1-4)Glc
# Procedure, shortened: as §1
# [5] = molecular target: Fuc(a1-2)Gal(b1-4)[Fuc(a1-3)]GlcNAc(b1-2)[Fuc(a1-2)Gal(b1-4)[Fuc(a1-3)]GlcNAc(b1-4)]Man(a1-3)[Fuc(a1-2)Gal(b1-4)[Fuc(a1-3)]GlcNAc(b1-2)Man(a1-6)]Man(b1-4)GlcNAc(b1-4)GlcNAc
# Procedure, shortened: as §1
# [6] = molecular target: Fuc(a1-2)Gal(b1-4)[Fuc(a1-3)]GlcNAc(b1-3)Gal(b1-4)[Fuc(a1-3)]GlcNAc(b1-3)Gal(b1-4)[Fuc(a1-3)]GlcNAc
# Procedure, shortened: as §1
# [7] = molecular target: Fuc(a1-2)[Gal(a1-3)]Gal(b1-3)GlcNAc(b1-6)GalNAc
# Procedure, shortened: as §1
# [8] = molecular target: Fuc(a1-2)[Gal(a1-3)]Gal(b1-4)GlcNAc(b1-3)[Fuc(a1-2)[Gal(a1-3)]Gal(b1-4)GlcNAc(b1-6)]GalNAc
# Procedure, shortened: as §1
# [9] = molecular target: Fuc(a1-2)[GalNAc(a1-3)]Gal(b1-3)GlcNAc
# Procedure, shortened: as §1
# [10] = molecular target: Fuc(a1-2)[GalNAc(a1-3)]Gal(b1-4)GlcNAc(b1-2)Man
# Procedure, shortened: as §1
# [11] = molecular target: Fuc(a1-2)[GalNAc(a1-3)]Gal(b1-4)[Fuc(a1-3)]GlcNAc(b1-3)GalNAc
# Procedure, shortened: as §1
# [12] = molecular target: Fuc(a1-3)[Gal(b1-4)]Glc6S
# Procedure, shortened: as §1
# [13] = molecular target: Fuc(a1-3)[Gal(b1-4)]GlcNAc(b1-2)Man
# Procedure, shortened: as §1
# [14] = molecular target: Fuc(a1-4)GlcNAc
# Procedure, shortened: as §1
# [15] = molecular target: Gal(a1-3)Gal(b1-3)GlcNAc
# Procedure, shortened: as §1
# [16] = molecular target: Gal(b1-4)GlcNAc(b1-2)Man(a1-6)Man(b1-4)GlcNAc(b1-4)GlcNAc
# Procedure, shortened: as §1
# [17] = molecular target: Gal(b1-4)GlcNAc(b1-3)Gal(b1-4)GlcNAc(b1-3)[Gal(b1-4)GlcNAc(b1-3)Gal(b1-4)GlcNAc(b1-6)]GalNAc
# Procedure, shortened: as §1
# [18] = molecular target: GalNAc(a1-3)GalNAc
# Procedure, shortened: as §1
# [19] = molecular target: GalNAc(b1-4)GlcNAc
# Procedure, shortened: as §1
# [20] = molecular target: GalNAc(b1-4)GlcNAc(b1-2)Man
# Procedure, shortened: as §1
# [21] = molecular target: GalNAc(b1-4)GlcNAc6S
# Procedure, shortened: as §1
# [22] = molecular target: GalNAc3S(b1-4)GlcNAc3S
# Procedure, shortened: as §1
# [23] = molecular target: Glc(b1-4)Glc
# Procedure, shortened: as §1
# [24] = molecular target: GlcA(b1-6)Gal
# Procedure, shortened: as §1
# [25] = molecular target: GlcNAc(b1-3)Gal(b1-4)GlcNAc(b1-3)Gal(b1-4)GlcNAc(b1-2)[GlcNAc(b1-3)Gal(b1-4)GlcNAc(b1-3)Gal(b1-4)GlcNAc(b1-6)]Man(a1-6)[GlcNAc(b1-3)Gal(b1-4)GlcNAc(b1-3)Gal(b1-4)GlcNAc(b1-2)Man(a1-3)]Man(b1-4)GlcNAc(b1-4)[Fuc(a1-6)]GlcNAc
# Procedure, shortened: as §1
# [26] = molecular target: GlcNAc(b1-3)Gal(b1-4)GlcNAc(b1-3)Gal(b1-4)GlcNAc(b1-3)Gal(b1-4)GlcNAc(b1-2)[GlcNAc(b1-3)Gal(b1-4)GlcNAc(b1-3)Gal(b1-4)GlcNAc(b1-3)Gal(b1-4)GlcNAc(b1-6)]Man(a1-6)[GlcNAc(b1-3)Gal(b1-4)GlcNAc(b1-3)Gal(b1-4)GlcNAc(b1-3)Gal(b1-4)GlcNAc(b1-2)Man(a1-3)]Man(b1-4)GlcNAc(b1-4)[Fuc(a1-6)]GlcNAc
# Procedure, shortened: as §1
# [27] = molecular target: GlcNAc(b1-3)Gal(b1-4)GlcNAc(b1-3)GalNAc
# Procedure, shortened: as §1
# [28] = molecular target: GlcNAc(b1-3)[GlcNAc(b1-4)][GlcNAc(b1-6)]GlcNAc
# Procedure, shortened: as §1
# [29] = molecular target: GlcNAc(b1-6)Gal(b1-4)GlcNAc
# Procedure, shortened: as §1
# [30] = molecular target: Man(a1-3)[Man(a1-6)]Man(b1-4)GlcNAc(b1-4)[Fuc(a1-6)]GlcNAc
# Procedure, shortened: as §1
binder,measurement,setting,value
SP16663B-bot-321-25-321 (Bacteroides ovatus) (protein) DDDDEVTMNSKFYLSTKVFPVDSYEASLSVILKDNSVVVNELQPNYRFVACATERLSKDVKITADSDDNLVSAYNKANDTEYNILPAENYSFTNKTVTIENGESVSGDSIKIELLNVGSLTTEGGYLLPVTISSIEGNNLDALSSNRGVVYLKIQNIHVNVESGQPAEGTLIADRSGWTVKVAPTTRGDAKNLIDGTNSDVARDGGAEYWLTVDIGKVQTLTGIRNKCYASSYSPTAVEVFTSSDGAKWKSIGAVTISKSGTQYIKFSKAVETRYLKYYVKQGPNTVSLTEFDLYAK,glycan array binding signal (z-score),[1],-0.653
same,glycan array binding signal (z-score),[2],-0.156
same,glycan array binding signal (z-score),[3],-0.106
same,glycan array binding signal (z-score),[4],-0.632
same,glycan array binding signal (z-score),[5],-0.394
same,glycan array binding signal (z-score),[6],-0.007
same,glycan array binding signal (z-score),[7],-0.437
same,glycan array binding signal (z-score),[8],1.9
same,glycan array binding signal (z-score),[9],0.071
same,glycan array binding signal (z-score),[10],1.04
same,glycan array binding signal (z-score),[11],0.604
same,glycan array binding signal (z-score),[12],1.36
same,glycan array binding signal (z-score),[13],0.558
same,glycan array binding signal (z-score),[14],21.5
same,glycan array binding signal (z-score),[15],0.607
same,glycan array binding signal (z-score),[16],-0.62
same,glycan array binding signal (z-score),[17],1.04
same,glycan array binding signal (z-score),[18],-0.141
same,glycan array binding signal (z-score),[19],1.29
same,glycan array binding signal (z-score),[20],1.72
same,glycan array binding signal (z-score),[21],-0.779
same,glycan array binding signal (z-score),[22],-0.087
same,glycan array binding signal (z-score),[23],0.122
same,glycan array binding signal (z-score),[24],0.013
same,glycan array binding signal (z-score),[25],2.65
same,glycan array binding signal (z-score),[26],1.28
same,glycan array binding signal (z-score),[27],-0.536
same,glycan array binding signal (z-score),[28],-0.112
same,glycan array binding signal (z-score),[29],1.33
same,glycan array binding signal (z-score),[30],0.967
